Assay results published in the supplement of paper PMC10646978.
± gives the standard deviation.

These molecules were tested on RAW-Dual (murine macrophage reporter line) (assay: IRF reporter (Lucia luciferase) activity fold change vs agonist alone; higher = enhanced IRF activity). Conditions: modulator concentration 10 µM; agonist: 3'3'-cGAMP 10 ug/mL.
How it was run: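 Overnight stimulation with a PRR agonist followed pre-incubation for 1 hour at 37 °C with compound at 10 μM final. This was done in RAW-Dual murine macrophage reporter cells seeded at 50 000 per well in 384-well plates. NF-κB (SEAP, QUANTI-Blue absorbance at 620 nm) and IRF (Lucia luciferase, QUANTI-Luc luminescence) were read from the supernatant. Each reporter's fold change relative to the mean agonist-only control on the same plate was averaged over replicate plates.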

SMILES | IRF reporter
CC(=O)Nc1ccc(C(=O)NCC#CCN(C)C)cc1 | 1.04 ± 0.057
CC(=O)Oc1ccc(C=Cc2cc(OC(C)=O)cc(OC(C)=O)c2)cc1 | 0.87 ± 0.029
O=C(O)COc1cc(Cl)c(Cl)cc1Cl | 1.02 ± 0.039
Cc1ccc(C)c2sc(N3CCN(C)CC3)nc12.Cl | 0.92 ± 0.032
COc1ccccc1CC(=O)N1CCN(Cc2cnnn2-c2ccccc2F)CC1 | 1.16 ± 0.093
Cc1cccc2sc(NC(=O)c3cccn(Cc4ccc(Br)cc4)c3=O)nc12 | 1.04 ± 0.052
CCN(CC)CCOC(=O)C(O)(c1ccccc1)c1ccccc1.Cl | 1.38 ± 0.043
O=C(NCCN1CCN(c2ccccc2)CC1)c1ccc(F)cc1 | 1.1 ± 0.18
c1cc2c(cc1C1OCC3C(c4ccc5c(c4)OCO5)OCC13)OCO2 (stereo not drawn) | 0.841 ± 0.041
CN1C2CCC1CC(OC(=O)C(CO)c1ccccc1)C2 (stereo not drawn) | 0.91 ± 0.032
COc1cc2c(c(OC)c1OC)-c1ccc(O)c(=O)cc1C(NC(C)=O)CC2 (stereo not drawn) | 0.705 ± 0.024
O=C1NC(=O)N(c2ccccc2F)C(=O)C1=Cc1ccc(OCc2ccc([N+](=O)[O-])cc2)c(Cl)c1 | 0.916 ± 0.049
CCCCCC(=O)NC(Oc1ccc([N+](=O)[O-])cc1)C(Cl)(Cl)Cl (stereo not drawn) | 0.896 ± 0.22
C=C1C[C@@H]2[C@H](CC[C@]3(C)C(=O)CC[C@@H]23)[C@@]2(C)C=CC(=O)C=C12 | 0.789 ± 0.051
O=C1NC(=O)C(=Cc2cccn2-c2ccc(Br)cc2)C(=O)N1 | 0.876 ± 0.094
CC(C)N(CCC(C(N)=O)(c1ccccc1)c1ccccn1)C(C)C (stereo not drawn) | 0.849 ± 0.064
CCNCC.O=C(O)Cc1ccccc1Nc1c(Cl)cccc1Cl | 0.921 ± 0.034
Cc1cc(N2CCNCC2)c2ccccc2n1 | 0.561 ± 0.045
